Inconclusive results are not listed. Unmarked numbers belong to inactive results. Active and inactive are the calls of the source. Calls follow the shape of the dose curve; as a rule, active = well fitted inhibition curve with a large enough effect; inconclusive = small, poorly fitted or top-dose-only effect; inactive = no such curve, though single readings can be large or run the other way.
Experiment: BET inhibitor-based combinations targeting novel dependencies in MECOM-rearranged (r) AML: UCSD-AML1 cell line (AID 2202235); also: nearly all actives have a fitted effect of over 40% in size;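 as to viability (% of control): plate controls were DMSO vehicle wells for no effect and blank wells for full effect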
Details: UCSD-AML1 AML cells viability, CellTiter-Glo, 48 h; series mostly up to 46 µM; viability (% of control): at the top concentration
Description: Ecotropic viral insertion site 1 (EVI1) is located on chromosome 3q26.2 as part of the MECOM (MDS and EVI1 complex) locus. Under normal hematopoiesis, EVI1 is a regulator of hematopoietic stem cell maintenance and self-renewal and EVI1 levels decrease as the cells differentiate. In approximately 5-10% of de novo acute myeloid leukemia (AML) EVI1 is aberrantly expressed, including Chromosomal inv(3)(q21;q26.2) or t(3;3)(q21;q26.2) alterations (MECOM-r) that account for about 50% of AML with EVI1 overexpression 31. AMLs with high levels of EVI1 have a poor prognosis and an overall survival time averaging between 10-14 months. EVI1 overexpression confers resistance in leukemia cells, highlighting the need to develop new targeted therapies for EVI1 overexpressing AMLs. Here, we performed an unbiased chemical drug screening by evaluating the single agent activity of a collection of 2,480 oncology-focused, approved and investigational drugs (NCATS Mechanism Interrogation Plates, MIPE v5.0) against a panel of seven AML cell lines. These included four MECOM-r cell-lines (AML-191, AML-194, UCSD-AML1 and HNT-34) and three non-MECOM-r AMLs (MV4-11, OCI-AML3 and SET-2). Exploiting the mechanistic redundancy built in the library, we identified target-level sensitivities in MECOM-r AML cells and relative activity as compared to other AML subtypes.
A collection of 2480 mechanistically annotated dugs (MIPE v5.0) was used to screen four 3q26.2 rearranged AML cell lines and three non-3q26.2 rearranged AML cell lines. This library purposely exploits redundancy by including multiple inhibitors of key onco-targets, while simultaneously encompassing mechanistic diversity, targeting more than 800 distinct mechanisms of action. Briefly, cells were seeded in 5 uL of growth media using a Multidrop Combi dispenser into 1536 well white polystyrene tissue culture treated plates (Corning) at a density of 500cells/well. For each cell-line, for each of the 2480 drugs in MIPE v5.0 library, an 11-point dose curve was generated via a 1536 pin-tool. Plates were incubated for 48 hr at standard incubator conditions, covered by a stainless steel gasketed lid to prevent evaporation. Cell viability was determined by luminescence based, Cell Titer Glo assay (Promega). In detail, 3 uL of Cell Titer Glo were added to each well and plates were incubated at room temperature for 15 min with a stainless-steel lid in place. Luminescence readings were taken using a Viewlux (PerkinElmer) with a 2 s exposure time per plate. Compound dose-response curves were normalized to DMSO and empty well controls on each plate. Quantitative drug activity data from dose-response curves was determined utilizing area Under the Curve (AUC) and Z-transformed AUC (Z-AUC, a mean-centering transformation applied to each individual cell-line screened).
Potency is read from the fitted curve at half-maximal effect.

Compound | viability (% of control) | Potency
COc1cc2c(cc1OC)C1CC(=O)C(CC(C)C)CN1CC2 (stereo not given) | 105% | –
CC[C@@H]1C(=O)N(C)c2cnc(Nc3ccc(C(=O)NC4CCC(N5CCN(CC6CC6)CC5)CC4)cc3OC)nc2N1C(C)C (stereo not given in full) | – | 0.166 µM (active)
N#Cc1cccc(-c2c[nH]c3ncnc(N4CCOCC4)c23)c1 | 118% | –
CCc1ccc(C(=O)Nc2cc(CN3CCN(C)CC3)cc(C(F)(F)F)c2)cc1C#Cc1cnc2ccnn2c1 | – | 9.34 µM (active)
CN1C(C(=O)Nc2ccccn2)=C(O)c2ccccc2S1(=O)=O | 109% | –
CNC(=O)c1cccc(-c2ccc3c(N4CCOC[C@@H]4C)nc(N4CCOC[C@@H]4C)nc3n2)c1 | – | 0.0661 µM (active)
C[C@]12CC[C@@H]3c4ccc(O)cc4C[C@@H](CCCCCCCCCS(=O)CCCC(F)(F)C(F)(F)F)[C@H]3[C@H]1CC[C@H]2O (stereo not given in full) | 94.9% | –
O=c1cc(CN2CCOCC2)occ1OCCCCCSc1ccnc2cc(C(F)(F)F)ccc12 | 103% | –
COC(=O)Nc1nc2ccc(Sc3ccccc3)cc2[nH]1 | – | 0.468 µM (active)
Nc1cccc(-c2cc3c(Oc4cccc(O)c4)ncnc3[nH]2)c1 | – | 8.33 µM (active)
COc1cc2ncnc(Nc3cc(Br)c(O)c(Br)c3)c2cc1OC | – | 26.3 µM (active)
CN(C(=O)c1ccc(F)cc1C(F)(F)F)C1CCN(c2nnc(-c3ccnn3C)c3ccccc23)CC1 | 114% | –
Cn1c(=O)c(Oc2ccc(F)cc2F)cc2cnc(NC3CCOCC3)nc21 | 107% | –
Nc1nc2c(ncn2COC(CO)CO)c(=O)[nH]1 | 94.5% | –
CNC(=O)c1ccccc1Nc1nc(Nc2ccc3c(c2OC)CCC[C@@H](N2CCN(CCO)CC2)C3)ncc1Cl | 106% | –
CCCCCCCCCC(=O)N[C@@H](Cc1c[nH]c2ccccc12)C(=O)N[C@H](CC(N)=O)C(=O)N[C@@H](CC(=O)O)C(=O)N[C@@H]1C(=O)NCC(=O)N[C@@H](CCCN)C(=O)N[C@@H](CC(=O)O)C(=O)N[C@H](C)C(=O)N[C@@H](CC(=O)O)C(=O)NCC(=O)N[C@H](CO)C(=O)N[C@@H]([C@@H](C)CC(=O)O)C(=O)N[C@@H](CC(=O)c2ccccc2N)C(=O)O[C@@H]1C | 108% [at 15.6 µM] | –
COc1c2occc2cc2ccc(=O)oc12 | 109% | –
CCCCOc1ccc(C(=O)Nc2ccc(F)cc2F)cc1 | 104% | –
O=C(Nc1ccccc1Br)N[C@@H]1CCN(c2ccc(C(F)(F)F)cn2)C1 | 120% | –
CC(C)c1cc(-c2n[nH]c(=O)n2-c2ccc3c(ccn3C)c2)c(O)cc1O | – | 0.0468 µM (active)

Compound | viability (% of control) | Potency
CN1CCN(C2CCN(C(=O)Nc3cc(Oc4ccc(NC(=O)C5(C(=O)Nc6ccc(F)cc6)CC5)c(F)c4)ccn3)CC2)CC1 | – | 7.42 µM (active)
CC[C@H](Nc1ncnc2nc[nH]c12)c1nc2cccc(F)c2c(=O)n1-c1ccccc1 | – | 5.9 µM (active)
CC(=O)N1CCN(CCOc2ccc(C3CCN(C4=Nn5c(nnc5C(F)(F)F)CC4)CC3)cc2)CC1 | 116% | –
COc1cc2ncnc(Nc3cccc(Br)c3)c2cc1OC | – | 20.9 µM (active)
CNC(=O)c1c(F)cccc1Nc1nc(Nc2cc3c(cc2OC)CCN3C(=O)CN(C)C)nc2[nH]ccc12 | – | 8.33 µM (active)
CCOc1ccc(Nc2nc(-c3c(C)nc4ccccn34)cs2)cc1 | – | 0.0934 µM (active)
CCOc1cc(N)c(Cl)cc1C(=O)NCC1CN(Cc2ccc(F)cc2)CCO1 (stereo not given) | 108% | –
Cn1c(=O)c2[nH]cnc2n(C)c1=O | 110% | –
O=C(O)c1ccccc1C(=O)Nc1ccc(-c2ccccc2)cc1 | 113% | –
CC1(CN2CCC(n3c(=O)[nH]c4ccccc43)CC2)OCc2ccccc2-n2cccc21 (stereo not given) | 123% | –
CC(C)C[C@H](NC(=O)CNC(=O)c1cc(Cl)ccc1Cl)B(O)O | – | 0.166 µM (active)
NC1(c2ccc(-c3nc4ccn5c(=O)[nH]nc5c4cc3-c3ccccc3)cc2)CCC1 | – | 14.8 µM (active)
Cc1c(F)cc(C(=O)NC2CC2)cc1-c1ccc(C(=O)NCC(C)(C)C)cn1 | 104% | –
O=C(CCCCCCC(=O)Nc1cccnc1)NO | – | 7.42 µM (active)
Cc1cccc(Oc2cnc(=O)[nH]c2)c1 | 99.6% | –
NC(=O)c1cnc(N[C@@H]2CCCC[C@@H]2N)nc1Nc1cccc(-n2nccn2)c1 | – | 8.33 µM (active)
c1coc(CNc2ncnc3nc[nH]c23)c1 | 104% | –
CCNC(=O)Nc1ncc(-c2cc(-c3c(C)cc(OC)cc3C)nc(-c3cnccn3)n2)s1 | 114% | –
CCOC(=O)[C@H](CCc1ccccc1)N[C@@H](C)C(=O)N1CCC[C@H]1C(=O)O | 108% | –
COc1ccc(C(=O)C2CCN(CC(=O)N(Cc3nc4c(c(=O)[nH]3)COCC4)CC3CC3)CC2)cc1 | 112% | –
